This is an account of results in PubChem BioAssay (Tox21).

Assay [1] can be described thus: qHTS assay for small molecules that induce genotoxicity in human embryonic kidney cells expressing luciferase-tagged ATAD5 (AID 651632). Also: nearly all actives have a fitted effect of over 15% in size. Also: potency is read from the fitted curve at half-maximal effect. The essentials: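 Quantitative HTS in HEK293T expressing luciferase-tagged ATAD5, whose levels rise upon DNA damage. Exposure ran 16 hr at 37C and 5% CO2, with luminescence read 30 min after Amplite addition at room temperature.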
On the technique in general: Quantitative high-throughput screening tests each substance at several concentrations.

The nature of assay [2]: qHTS assay for small molecule agonists of the p53 signaling pathway - cell viability (AID 651633; calls by dose curve;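 also: p53RE-bla HCT reporter cells with a stable beta-lactamase p53 reporter; series mostly up to about 83 µM; nearly all actives have a fitted effect of over 30% in size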). In outline:
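p53RE-bla cells, seeded at 4,000 per well and rested 5 h at 37 C/5% CO2, received compounds in DMSO for 16 h at 37 C. CellTiter-Glo was then added, and luminescence was read after 30 min at room temperature to gauge cytotoxicity.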

A short description of assay [3]: qHTS assay for small molecules that induce genotoxicity in human embryonic kidney cells expressing luciferase-tagged ATAD5 - cell viability (AID 651634; calls by dose curve; also: nearly all actives have a fitted effect of over 25% in size). The essentials:
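After 15.5 hr incubation with compound at 37C, 5% CO2, HEK293T ATAD5-luciferase cells received CellTiter-Fluor reagent; fluorescence intensity was quantified following 30 min at 37C.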

The nature of assay [4]: qHTS assay for small molecule disruptors of the mitochondrial membrane potential - cell viability (AID 720634; calls by dose curve;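 also: human HepG2 liver cancer cells; series mostly up to about 83 µM; nearly all actives have a fitted effect of over 20% in size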). The essentials: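 ATP-based luminescent viability readout (CellTiter-Glo, 30 min, room temperature) in HepG2 cells multiplexed with the m-MPI membrane potential dye; compound exposure lasted 1 hr at 37 C.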
Assay [5] in a line: qHTS assay for small molecule disruptors of the mitochondrial membrane potential (AID 720635). Also: potency is read from the fitted curve at half-maximal effect. The essentials:
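HepG2 cells (2,000/well) attached overnight at 37C, then took compound for 1 hr at 37C, 5% CO2. Mito-MPS dye was added for 30 min; fluorescence was read at 490/535 nm (monomers) and 540/590 nm (aggregates).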

The nature of assay [6]: qHTS assay to test for compound auto fluorescence at 590 nm (red) in HepG2 cells (AID 720674). The essentials:
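Intrinsic compound fluorescence in the red window (Ex/Em 540/590 nm) is measured in attached HepG2 cells exposed for 1 hr, DMSO vehicle as baseline, benchmarked to Rose Bengal sodium.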

Assay [7] in a line: qHTS assay to test for compound auto fluorescence at 535 nm (green) in HepG2 cells (AID 720675).
Assay [8] in a line: qHTS assay to test for compound auto fluorescence at 460 nm (blue) in HEK293 cells (AID 720678). In outline: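 HEK293 cells (2,000 per well, medium with 10% dialyzed FBS) attached for 4-5 hr at 37C, then received compound and stood overnight at 37C, 5% CO2. Blue fluorescence was read at Ex/Em 405/460 nm and expressed relative to triamterene.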
Assay [9] in a line: qHTS assay to test for compound auto fluorescence at 535 nm (green) in HEK293 cells (AID 720680).
The nature of assay [10]: qHTS assay to test for compound auto fluorescence at 460 nm (blue) in HEK293 cell free culture (AID 720681). The essentials:
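Test compounds were pinned into cell-free culture medium (DMEM with 10% FBS) and fluorescence was read directly at Ex/Em 405/460 nm. Signals were expressed as fluorescence equivalents of triamterene, with DMSO vehicle as control.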

Assay [11] is described as follows: qHTS assay to test for compound auto fluorescence at 590 nm (red) in HEK293 cell free culture (AID 720683). The essentials:
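Tox21 10K library compounds were pinned into cell-free DMEM with 10% FBS and fluorescence was read at excitation 540 nm. Activity is expressed as Rose Bengal sodium equivalency.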

Assay [12] is described as follows: qHTS assay to test for compound auto fluorescence at 590 nm (red) in HepG2 cell free culture (AID 720684). In outline:
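Readout: intrinsic compound fluorescence at 590 nm emission after 540 nm excitation, scaled to Rose Bengal sodium. Matrix was cell-free MEM with 10% FBS; DMSO vehicle wells served as control.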

The nature of assay [13]: qHTS assay to test for compound auto fluorescence at 460 nm (blue) in HepG2 cell free culture (AID 720685). The essentials:
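Cell-free plates of MEM plus 10% FBS received 23 nL compound or DMSO vehicle; blue-channel (405/460 nm) intensity scored against triamterene as reference fluorophore.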

Assay [14] is described as follows: qHTS assay to test for compound auto fluorescence at 535 nm (green) in HepG2 cell free culture (AID 720686).
The nature of assay [15]: qHTS assay to test for compound auto fluorescence at 460 nm (blue) in HepG2 cells (AID 720687). In outline:
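Cells (2,000/well in MEM with 10% FBS) attached overnight at 37 C, then were exposed to compound or DMSO for 1 hr at 37 C, 5% CO2. Fluorescence read at Ex/Em 405/460 nm, expressed as triamterene-equivalent signal.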

Assay [16] concerns the target Glucocorticoid receptor (Homo sapiens) (UniProt P04150). Nature of the assay: qHTS assay to identify small molecule agonists of the glucocorticoid receptor (GR) signaling pathway (AID 720691; active = well fitted activation curve with a large enough effect in the signal ratio in the repeat runs, not every such curve was filed as active; the % refers to the signal ratio; also: potency is read from the fitted curve at half-maximal effect). In outline:
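Cells: GR-bla HeLa, endogenous GR with stably integrated GRE-beta-lactamase reporter. Treatment 18 h, 37 C, compounds delivered in DMSO. Detection via LiveBLAzer B/G FRET substrate, 2 h RT, fluorescence intensity.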

Assay [17] is described as follows: qHTS assay to test for compound auto fluorescence at 535 nm (green) in HEK293 cell free culture (AID 720682). In outline:
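Compounds were pin-transferred into cell-free DMEM with 10% FBS, and green fluorescence was read at excitation 485 nm and emission 535 nm. Intensities were expressed as fluorescein-equivalent values.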

Assay [18] has as its target Glucocorticoid receptor (Homo sapiens) (UniProt P04150). The assay is described as follows: qHTS assay to identify small molecule antagonists of the glucocorticoid receptor (GR) signaling pathway (AID 720692; active = well fitted inhibition curve with a large enough effect in the signal ratio in the repeat runs, not every such curve was filed as active; the % refers to the signal ratio). In outline: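 Quantitative HTS in antagonist format: HeLa cells expressing endogenous GR and a stably integrated GRE-bla reporter, stimulated with 5 nM dexamethasone (final) alongside test compounds for 18 h.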

Assay [19] can be described thus: qHTS assay to test for compound auto fluorescence at 590 nm (red) in HEK293 cells (AID 720679). The essentials:
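HEK293 cells (2,000/well, medium with 10% dialyzed FBS) attached for 4-5 hr at 37C, received 23 nL compound and were incubated overnight at 37C, 5% CO2. Red fluorescence was then read at 540/590nm Ex/Em, referenced to Rose Bengal sodium.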

Values without a mark were called inactive. Inconclusive results are not listed. The source made the active and inactive calls. Unless noted, calls follow the shape of the dose curve; as a rule, active = well fitted curve in the direction sought with a large enough effect in the repeat runs; inconclusive = weak or mixed curves; inactive = no such curve, though single readings can be large; an effect the other way counts as inactive or inconclusive.
% is scaled to controls: 0 for no effect and ±100 for the full control effect.

Chain of Glucocorticoid receptor (Homo sapiens) (P04150 whole entry, looked up): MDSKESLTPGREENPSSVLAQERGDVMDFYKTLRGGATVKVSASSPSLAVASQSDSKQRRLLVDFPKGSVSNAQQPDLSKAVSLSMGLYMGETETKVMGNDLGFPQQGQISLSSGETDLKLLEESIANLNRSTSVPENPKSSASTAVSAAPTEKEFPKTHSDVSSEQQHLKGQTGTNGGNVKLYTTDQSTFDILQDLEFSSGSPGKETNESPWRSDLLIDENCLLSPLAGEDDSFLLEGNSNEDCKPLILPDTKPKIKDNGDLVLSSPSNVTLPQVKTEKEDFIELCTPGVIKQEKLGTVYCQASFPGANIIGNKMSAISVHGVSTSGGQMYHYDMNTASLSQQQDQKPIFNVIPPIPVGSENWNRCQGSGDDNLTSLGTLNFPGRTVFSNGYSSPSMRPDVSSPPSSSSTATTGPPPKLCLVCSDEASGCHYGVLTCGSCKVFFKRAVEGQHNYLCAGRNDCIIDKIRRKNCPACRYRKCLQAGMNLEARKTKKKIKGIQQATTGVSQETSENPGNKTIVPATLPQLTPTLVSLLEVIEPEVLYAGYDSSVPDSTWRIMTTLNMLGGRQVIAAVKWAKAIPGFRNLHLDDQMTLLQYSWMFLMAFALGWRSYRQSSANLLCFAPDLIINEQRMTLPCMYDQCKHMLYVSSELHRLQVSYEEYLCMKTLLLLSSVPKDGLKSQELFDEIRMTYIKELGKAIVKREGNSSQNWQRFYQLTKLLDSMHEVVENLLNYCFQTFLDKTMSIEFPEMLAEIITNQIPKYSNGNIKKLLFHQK

As to `O=CNc1ccccc1`, the Potency entry in [1], in assay [2], in [3], in [4], in assay [5] and in assay [8] was “inactive” in each case. The Potency entry in [10], in assay [13], in assay [15] and in assay [16] was “inactive” each time. The outcome in [6], in [7], in assay [9], in assay [11], in assay [12] and in assay [14] was inactive.

In the case of `SC1CCCC1`, the Potency result in [1], in [2], in [3], in assay [4], in assay [5] and in assay [8] was “inactive” throughout. Further, the Potency entry in assay [10], in assay [13] and in assay [15] was “inactive” each time. Further, the result in assay [6], in [7], in assay [17], in assay [11] and in assay [14] was inactive.

For the compound `O=C(NS(=O)(=O)/C=C/c1cccs1)c1ccc(F)cc1Br`, the Potency in assay [1] is 1.37 µM (active); in assay [5], 61.1 µM (active). The Potency entry in [2], in assay [3], in assay [4], in assay [8], in assay [10] and in assay [13] was “inactive” in each case. Moreover, the Potency entry in assay [15] was “inactive”. The compound was classed as inactive in [6], in assay [7], in assay [9], in assay [17], in assay [11] and in assay [14].

Take `CC(=O)O[C@@H]1C(=O)O[C@@H]2[C@H]1OC(=O)[C@@H]2OC(C)=O`: the Potency entry in [1], in assay [2], in [3], in [4], in assay [8] and in [10] was “inactive” throughout. Moreover, the Potency result in assay [13], in assay [16] and in assay [18] was “inactive” throughout. The result in [6], in assay [7], in [17], in assay [11], in assay [12] and in assay [14] was inactive.

As to `CCCCC(CC)(CO)CO`, the Potency result in [1], in assay [2], in [3], in [4], in [8] and in [10] was “inactive” each time. The Potency result in assay [13] and in assay [15] was “inactive” throughout. The call in [6], in assay [7], in [19], in assay [9], in assay [17] and in [11] was inactive. Also, the call in assay [12] and in assay [14] was inactive.

Regarding `CCCCc1cc2ccccc2c(OCCN(C)C)n1`, the Potency result in [1], in assay [2], in assay [3] and in assay [4] was “inactive” each time. In addition, the fluorescence, relative to Rose Bengal in assay [6] was 0.0286% [at 18.6 µM]. For the same compound, the fluorescence, % of fluorescein control in assay [7] is 0.0129% [at 18.6 µM]; in [14], 0.0394% [at 18.6 µM]. In addition, the fluorescence, % of triamterene in assay [8] was 0.0451% [at 18.6 µM]. In addition, the fluorescence, % of fluorescent control in [19] was -0.0036% [at 18.6 µM]; in assay [10] it was -0.0502% [at 18.6 µM]; in assay [11], 0.0019% [at 18.6 µM]; in [13] it was -0.0015% [at 18.6 µM]. Further, in assay [17], the activity change is -0.13% [at 18.6 µM]. Further, the fluorescence, % of Rose Bengal in [12] was 0.586% [at 18.6 µM]. Further, in [16], the Potency was 1.02 µM (active).

With `O=C(CCN1CCN2CCCC2C1)N1c2ccccc2Sc2ccc(Cl)cc21` (stereo unspecified), the Potency result in assay [1], in assay [2], in [3], in [4], in [10] and in assay [13] was “inactive” in each case. Moreover, the Potency result in assay [15], in assay [16] and in assay [18] was “inactive” in each case. The result in assay [6], in assay [7], in assay [19], in assay [9], in assay [17] and in assay [11] was inactive. Moreover, the call in assay [12] and in assay [14] was inactive.

For the compound `CC(=O)SCc1ccco1`, the Potency entry in [1], in assay [2], in assay [3], in assay [4], in [5] and in assay [8] was “inactive” each time. Moreover, the Potency result in assay [10], in assay [13], in [15], in assay [16] and in [18] was “inactive” throughout. For the same compound, the outcome in assay [7], in assay [19], in assay [9], in assay [17], in [11] and in assay [12] was inactive. In assay [14], the outcome was inactive.
